The results in this text go back to PubChem BioAssay AID1021 (Emory University Molecular Libraries Screening Center, 2008).

The whole screen tested about 220,000 compounds, of which about 2,100 (0.95%) were called active. This is one part of a sample in which actives are shown more often than they occur.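 How the source made its calls: active means compounds that cut the binding signal by more than half at the single screening dose; inactive means the rest.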

Chain of Induced myeloid leukemia cell differentiation protein Mcl-1 (Homo sapiens) (Q07820 whole entry, looked up): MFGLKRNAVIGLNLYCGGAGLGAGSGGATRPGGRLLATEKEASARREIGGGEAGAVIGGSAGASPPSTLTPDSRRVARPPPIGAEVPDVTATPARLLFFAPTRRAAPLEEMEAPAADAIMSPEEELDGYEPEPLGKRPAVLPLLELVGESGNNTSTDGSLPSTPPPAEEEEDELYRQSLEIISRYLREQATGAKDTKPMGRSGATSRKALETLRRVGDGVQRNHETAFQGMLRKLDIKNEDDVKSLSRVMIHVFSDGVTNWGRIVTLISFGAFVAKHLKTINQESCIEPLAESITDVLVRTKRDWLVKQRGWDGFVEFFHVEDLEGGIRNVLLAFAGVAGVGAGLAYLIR

The assay addresses Induced myeloid leukemia cell differentiation protein Mcl-1 (Homo sapiens) (UniProt Q07820). Kind of assay: disruptors of Mcl-1 and Bid BH3 peptide – biochemical, TR-FRET, 1536-well, primary screen (AID 1021).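 Further: His-tagged Mcl-1 with europium anti-His antibody binding Bid BH3 peptide; 0% = Mcl-1 plus peptide wells and 100% = peptide-only wells.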 The conditions noted are these: TR-FRET Mcl-1/Bid-Dy647 peptide binding, at 21.7 µM, active compounds read high. (In TR-FRET formats the signal depends on donor and acceptor labels being close together.)
In the case of `COC(=O)NNC1=CC(=O)CC(C)(C)C1`, the inhibition is -13.6% (inactive).
Turning to `CNC1(c2nnnn2-c2c(C)cccc2C)CCOC(C)(C)C1` (configuration not stated), the inhibition was -15.5% (inactive).
Regarding `COc1ccc2nc(Nc3nc4cc5c(cc4s3)OCCO5)sc2c1`, the inhibition was -62.6% (inactive).
Take `Cc1cccc(C2C3=C(CCCC3=O)N=C3c4ccccc4C(=O)C32)c1` (configuration not stated): the inhibition was -45% (inactive).
`CC(C)C(=O)N1CCC2(CC1)Oc1ccc(F)cc1C(=O)C21CC(c2ccccc2)=NO1` (configuration not stated): the inhibition was -8.72% (inactive).
As to `CC(Sc1nc(-c2ccccc2)cc(C(F)(F)F)n1)C(=O)Nc1ccc2c(c1)OCO2` (configuration not stated), the inhibition was -32.5% (inactive).
As for `CC(C)n1c(=S)[nH]c2cc(C(F)(F)F)ccc21`, the inhibition was -33.7% (inactive).
As for `CCO[C@@H]1OC(C(=O)NCc2nc3ccccc3[nH]2)=C[C@H](C2CCCCC2)[C@H]1CCCO`, the figure is 5.02% (inactive).
With `CCOC(=O)N1CCN(Cc2nc(Cc3cccc(C(F)(F)F)c3)no2)CC1`, the inhibition is -53% (inactive).
`CN1C2CCC1/C(=C\c1ccccc1Cl)C(=O)/C2=C\c1ccccc1Cl`: the inhibition is 7.72% (inactive).
As for `COCCN(CCOC)c1nc(N)c2c(N)nc3c(c2c1C#N)CC(=O)N3Cc1ccc(Cl)cc1`, the figure is 54.2% (active); as for `CCC(C)(C)NC(=O)C1c2ccccc2Oc2ccccc21`, -5.83% (inactive).
With `O=C(O)C(NS(=O)(=O)c1cccc2nsnc12)c1ccccc1` (configuration not stated), the inhibition is -3.92% (inactive).
Take `[O-][N+]12CCCCC1CCCC2CO` (configuration not stated): the inhibition is -0.58% (inactive).
Consider `COc1ccc(N2CCN(C(=O)COc3ccc4c(C)cc(=O)oc4c3)CC2)cc1`, for which the inhibition is -16.1% (inactive).
As for `CC(=O)Nc1cc(C(=O)O)ccc1S(=O)(=O)c1ccc(Cl)cc1`, the figure is 83% (active); as for `CCN(CC)S(=O)(=O)c1ccc(N2CCCC2)c(NS(=O)(=O)c2cccs2)c1`, -28.4% (inactive); as for `O=S(=O)(c1ccc(-c2ccccc2)cc1)N1CCCC1`, -19.2% (inactive).
Regarding `O=C(NCc1ccco1)c1nn2cccnc2c1Cl`, the inhibition is -10.8% (inactive).
With `COc1ccc2[nH]c(=S)cc(C)c2c1`, the inhibition is -43.7% (inactive).
For `CCOC(=O)C(NC(=O)CC(C)C)(Nc1sc2c(c1C(N)=O)CCCC2)C(F)(F)F` (configuration not stated), the inhibition was -1.21% (inactive).
For `O=C(CN1CCN(Cc2ccccc2)CC1)NC(c1ccccc1)c1ccccc1`, the inhibition was 26.9% (inactive).
For the compound `COCCCNc1nc2c(-c3cccc(C(F)(F)F)c3)nnn2c2ccccc12`, the inhibition is -13.1% (inactive).
Turning to `CC(=O)Nc1cccc(/C(C)=N/NC(=O)c2ccccc2Cl)c1`, the inhibition was -9.47% (inactive).
Regarding `O=C(Nc1ccc2c(c1)OCO2)c1ccc(N2C(=O)c3ccccc3C2=O)cc1`, the inhibition was 56.4% (active).
For `Cc1ccc(-c2cc(C(=O)NCc3cn(C)nc3C)c3cc(Br)ccc3n2)cc1`, the inhibition is 57.4% (active).
As for `COc1cccc(/C=N/NC(=O)c2[nH]nc3c2CCc2ccccc2-3)c1O`, the inhibition is 53.3% (active).
For the compound `CCCCN1Cc2c(nc3cc(-c4ccccc4)[nH]n3c2=O)C1=O`, the inhibition is -37.8% (inactive).
In the case of `O=C1[C@@H]2C(c3cccnc3)=NO[C@@H]2C(=O)N1c1ccc(Cl)cc1Cl`, the inhibition is -19.8% (inactive).
As for `Cc1ccc(NNC(=O)C2CCC2)cc1C`, the inhibition is -13% (inactive).
Turning to `O=C(NC1CC1)C1=C[C@H](c2c[nH]c3ccccc23)C[C@H](OCc2ccc(CO)cc2)O1`, the inhibition is -70.3% (inactive).
As for `O=C(C(NS(=O)(=O)c1cccc2nsnc12)c1ccccc1)N1CCN(c2ccccc2)CC1` (configuration not stated), the inhibition is -29.6% (inactive).
On to `COC(OC)c1ccnc(SCc2ccccc2Cl)n1`, for which the inhibition is -7.91% (inactive).
For `Cc1c(/C=N\NC(=O)c2cc3ccccc3o2)c2ccccc2n1C`, the inhibition was -24.8% (inactive).
Turning to `C#CCOCCOCCOCCNc1nc(N2CCN(C(=O)[C@H](CCC(=O)O)n3cc(C(N)CO)nn3)CC2)nc(N2CCN(C(=O)[C@H](Cc3ccc(O)cc3)n3cc(C(N)[C@H](C)CC)nn3)CC2)n1` (some centres not stated), the inhibition was 62.7% (active).
On to `Cc1c(/C=N/N2C(=O)C3C4C=CC(C4)C3C2=O)c2ccccc2n1C` (configuration not stated), for which the inhibition was 59.1% (active).
As for `NC1=NC[C@@H](Cc2ccc(O)cc2)N1CC1CCCCC1`, the inhibition is -44.1% (inactive).
As for `O=c1c2ccccc2nnn1CSc1nnnn1-c1ccccc1`, the inhibition is -28.6% (inactive).
For `CC1(C)OC(=O)N2CCc3ccccc3C21C` (configuration not stated), the inhibition was 6.73% (inactive).
For `COc1ccc(C(=O)Nc2cccnc2)cc1C(=O)Nc1cccnc1`, the inhibition was 14.7% (inactive).
`COc1ccc(C(=O)COC(=O)COc2ccc(C)c(C)c2)cc1`: the inhibition was 11.1% (inactive).
For `Cc1cc(NC(=O)c2cccc(N3C(=O)CCC3=O)c2)no1`, the inhibition was -19.2% (inactive).
For `O=C(Nc1nnc(SCc2ccccc2)s1)c1ccco1`, the inhibition is -46.6% (inactive).
As for `COC(=O)N/N=C/c1ccc(-c2ccc(Cl)c(Cl)c2)o1`, the figure is 15.5% (inactive); as for `CN(C)CCCO/N=C(\c1ccccc1)c1ccncc1`, 54.2% (active).
With `O=c1c2ccccc2nc(CSc2nnnn2-c2ccccc2)n1-c1ccccc1`, the inhibition was 67% (active).
Take `Cc1ccc2[nH]c3c(=O)n(Cc4ccccn4)cnc3c2c1`: the inhibition is 14.7% (inactive).
Consider `CCOc1ccc(NC(=O)c2cc(C)nc3ccccc23)cc1`, for which the inhibition is -4.96% (inactive).
For `Oc1ccc(-c2nncn2-c2ccccc2)cc1`, the inhibition was -19.8% (inactive).
As for `COc1cc(OC)cc(C(=O)Nc2ccc(-c3nc4ccccc4o3)c(O)c2)c1`, the figure is 70.7% (active).
Regarding `CNC(=S)N1CCN(c2ccccn2)CC1`, the inhibition is -63.9% (inactive).
For the compound `COc1cc(CNC2CCCCC2)c(Br)cc1OC1CCCC1`, the inhibition is -29.9% (inactive).
Turning to `CC(=O)Nc1ccc(N2C(=O)C3C4CC(=O)C(c5ccccc54)C3C2=O)cc1` (configuration not stated), the inhibition was -11.5% (inactive).
Take `O=C(O/N=C(/c1ccccc1)c1ccncc1)c1ccccc1[N+](=O)[O-]`: the inhibition is -11.8% (inactive).
As for `COc1ccc2nc(Nc3nc4ccc(NC(C)=O)cc4s3)sc2c1`, the figure is 72.8% (active); as for `CN(Cc1ccccn1)Cc1nc(-c2ccc(Cl)cc2)no1`, 3.34% (inactive); as for `S=C(NNC(=S)NC1CC2C=CC1C2)NC1CC2C=CC1C2` (configuration not stated), -96.2% (inactive).
As for `CCC(=O)/C=C1\Sc2ccccc2N1CC`, the figure is -12.9% (inactive); as for `CCOC(=O)c1cn(CC)c2cc(F)c(F)cc2c1=O`, -8.08% (inactive); as for `O=c1c2[nH]c3ccc(Cl)cc3c2ncn1Cc1ccccn1`, 10.2% (inactive).
Regarding `CCCCCOc1ccc(CSC2=NCCN2)cc1[N+](=O)[O-]`, the inhibition was -26.2% (inactive).
With `Cn1nc(C(F)(F)F)c(-c2ccc(F)cc2)c1NC(=O)CSCC(=O)O`, the inhibition was -12.6% (inactive).

For orientation: inhibition means the change of the read-out against control, counted positive when it falls.
